According to PubChem BioAssay:

Test: basal RPMI8226 mitochondrial membrane potential changes, profiling panel, cell-based, JC-1 fluorescence, 24 h, 100 nL compound (AID 1169); note: test concentration not given here
Conditions: RPMI8226 myeloma, JC-1 mitochondrial potential fluorescence, higher = more signal
`COCC(=C=CC[C@@H](O)c1cccc(OCCO)c1)C[C@@H](O)c1ccccn1` showed a z-score of 0.00702. With `C[C@@]1([C@@H](NC(=O)c2ccc(-c3ccccc3)cc2)c2ccc(Cl)cc2)C[C@H]1C1CCCCC1` the z-score was -0.902. For `CCc1cccc(NC(=O)O[C@H]2[C@H](OC(=O)Nc3ccccc3-c3ccccc3)[C@@H](OC(=O)Nc3ccccc3-c3ccccc3)[C@@H](OC)O[C@@H]2CO)c1`, the z-score was -1.1. In the case of `C=C[C@H](CO[Si](CC)(CC)CC)N(Cc1ccc(OC(C)=O)c(OC)c1)S(=O)(=O)c1ccc(Br)cc1`, the z-score is reported as -1.1. Compound `C[C@H]1NC(=O)[C@@]23C(=O)N[C@@H](Cc4ccccc4)C2[C@H](C)[C@@]2(C)O[C@H]2C3/C=C/C/C=C\CNC(=O)[C@@H]2CCCN2C1=O` (stereo partly drawn) has a z-score of 0.263. With `CCS[C@H]1[C@@H](C(=O)O)[C@H](c2ccc(C)cc2)N(S(=O)(=O)c2ccc(C)cc2)[C@@H]1CC` the z-score was 0.551. For `COCCOC(=O)N1C(=O)[C@@]2(c3ccccc31)[C@H](C(=O)N1CCc3cc(OC)c(OC)cc3C1)[C@H]1C(=O)O[C@H](c3ccccc3)[C@H](c3ccccc3)N1[C@@H]2c1ccc(OCCO)cc1`, the z-score was -0.618. Compound `[N-]=[N+]=Nc1ccccc1[C@H]1OC(c2ccc(OCCCO)cc2)=N[C@@]1(CCS(=O)(=O)c1ccccc1)C(=O)NCC(O)CO` (stereo partly drawn) has a z-score of 0.311. With `[N-]=[N+]=NCc1ccccc1[C@@H]1OC(c2ccc(OCCCO)cc2)=N[C@]1(Cc1ccccc1)C(N)=O` the z-score was -0.75. With `C=C(CCCC)C(=O)CC[C@@H](OC(=O)c1ccccc1-c1ccccc1C(=O)O)c1ccc(OCCO)cc1` the z-score was -0.659. Work on `O=C(CS)NCCCCCCNC(=O)[C@@H]1C[C@@H]2C(=O)N[C@@H](Cc3ccccc3)C(=O)N2[C@@H]1c1cccc(OCCO)c1` yielded a z-score of 0.198. Compound `CC(C)C(O)C1C=CC2C(=O)N(c3ccccc3)C(=O)C2N1Nc1ccc([N+](=O)[O-])cc1` (stereo not drawn) has a z-score of 0.766. Work on `CC(C)N1C(=O)[C@@]2(Cc3ccccc31)c1ccccc1C(=O)N(Cc1ccccc1Cl)[C@H]2c1ccc(CO)cc1` yielded a z-score of 0.115. Work on `C=CCC(OC(C)=O)[C@@H]1[C@@H](N(Cc2cc3ccccc3o2)C(=O)c2cccc3ccccc23)c2cc(OCCCO)ccc2N1C(=O)c1ccc(-c2ccccc2)cc1` (stereo partly drawn) yielded a z-score of -0.448. `C=CCC(OC(C)=O)[C@@H]1[C@@H](N(Cc2ccc(-c3ccccc3)cc2)C(=O)Cc2ccc(OC)cc2)c2cc(OCCCO)ccc2N1C(=O)Cc1ccc2ccccc2c1` (stereo partly drawn) gave a z-score of 0.158. Compound `Cc1ccc(S[C@]2(C(=O)O)CC(=O)N(C(C)C)[C@@H]2c2ccc(CO)cc2I)cc1` has a z-score of -0.527. For `O=C1O[C@@H](c2ccccc2)[C@@H](c2ccccc2)N2[C@@H](c3ccccc3OCCO)[C@]3(C(=O)Nc4ccc(C#CC5=CCCCC5)cc43)[C@@H](C(=O)N3CCCCCCC3)[C@H]12`, the z-score was -0.715. Work on `O=C1OCCC/C=C\[C@H]2OC34C=CCN(Cc5ccccc5)C(=O)[C@H]3N(CCCO)C(=O)[C@@H]4C12` (stereo partly drawn) yielded a z-score of 0.0319. For `COC(=O)[C@@]1(Cc2ccc(OC)cc2)[C@H]2c3cc(C(=O)N(C)C)n(Cc4ccc(S(C)(=O)=O)cc4)c3C[C@H]2CN1C(=O)c1ccccc1`, the z-score was 0.484. `CC(C)C[C@@H]1NC(=O)[C@H](C(C)C)NC(=O)[C@@]23C(=O)N[C@@H](Cc4ccccc4)C2[C@H](C)[C@@]2(C)O[C@H]2C3/C=C/CC/C=C/CNC1=O` (stereo partly drawn) gave a z-score of 0.0651. `COCCOC(=O)N1C(=O)[C@@]2(c3ccccc31)[C@H](c1ccc(O)cc1)N1[C@H](c3ccccc3)[C@H](c3ccccc3)OC(=O)[C@H]1[C@@H]2C(=O)Nc1nc2ccccc2s1` gave a z-score of -0.883. In the case of `CC(C)OC(=O)C=C1C[C@@H](c2ccccn2)O[C@@H](c2ccccn2)O1`, the z-score is reported as 0.65. For `COC(=O)[C@@]1(Cc2ccc(F)cc2)[C@H]2c3cc(C(=O)N(C)C)n(Cc4ccc(Cl)c(C(F)(F)F)c4)c3C[C@H]2CN1C(=O)c1ccccc1`, the z-score was -0.854. For `CC(C)(C)OC(=O)CC[C@]1(C(=O)N2CCOCC2)N=C(c2ccc(OCCCO)cc2)O[C@H]1c1ccccc1N=[N+]=[N-]`, the z-score was -0.252. For `C=C(C(=O)CC[C@@H](OC(=O)c1cccnc1)c1ccccc1OCCO)C(C)C`, the z-score was -0.356. For `NCCCCCCNC(=O)[C@@H]1C[C@@H]2C(=O)NCC(=O)N2[C@@H]1c1ccc(O)cc1`, the z-score was -0.796. Compound `CCCCCCc1nc(-c2cc(C)c(OC)c(C)c2)cc2c1[Si](C(C)C)(C(C)C)OC2` has a z-score of -0.547. Work on `C=CCOC(=O)[C@@H]1[C@H]2C(=O)O[C@H](c3ccccc3)[C@H](c3ccccc3)N2[C@H](c2ccc(OCCOC(=O)[C@H]3C[C@H]4C(=O)N5CCC[C@H]5C(=O)N4[C@H]3c3ccc(O)cc3)cc2)[C@@]12C(=O)Nc1ccc(I)cc12` yielded a z-score of -0.81.
